IL1B secr inh – inflammasome signaling inhibition, IL-1 beta readout | THP-1 LPS/ATP IL-1B secretion, AlphaLISA, 16 h; hits give low values | activity change, % at 57.5 µM | 4.7% of 360,000 active; in the data active = activity change below about -50%; inconclusive = mostly about -30% to -49%
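THP-1 cells pretreated 1 hr with compounds (up to 57.5 uM final), then stimulated with LPS (250 ng/mL final) plus ATP (1.25 mM final); secreted IL-1B measured by AlphaLISA after 16 hr, decreased signal indicating inhibition.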
TDP1 cell CPT – growth inhibition of DT40 Tdp1-/-;hTDP1 cells with camptothecin (screen for TDP1 inhibitors). chicken DT40 Tdp1-/-;hTDP1 cells + 20 nM CPT, ATP luminescence, 48 h. Potency, µM (top dose mostly 46.2 µM), usual class: inhibitors. 12% of 420,000 active; also: nearly all actives have a fitted effect of over 55% in size
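Chicken DT40 Tdp1-/- cells complemented with human TDP1, 400 cells/well, exposed to compounds plus 20 nM camptothecin for at least 48 h at 37 C; viability read as ATP content by CellTiter-Glo luminescence.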
HT1080NT lethal – kills 2HG-producing HT-1080-NT fibrosarcoma cells. AID 686970. Potency, µM (doses to about 46.1 µM), hits mostly cytotoxic. HT-1080-NT fibrosarcoma viability, CellTiter-Glo ATP luminescence, 48 h. 1.6% of 360,000 active;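 also: NT is the 2HG producing partner of a matched IDH1 knockdown line; nearly all actives have a fitted effect of over 55% in size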
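Read-out is CellTiter-Glo luminescence after 10 minutes at room temperature, following 48 hours' compound treatment of HT-1080-NT cells (750 cells/well, RPMI, 5% FBS, 37 degrees C).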
HT1080 IDH1KD tx – HT-1080 IDH1 knockdown cell toxicity (counter line). 2% of 360,000 active. Potency, µM (top dose mostly 46.1 µM), hits mostly cytotoxic. AID 686971. HT-1080 IDH1 knockdown viability, ATP luminescence, 48 h
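CellTiter-Glo luminescence after 48 h compound exposure at 37 degrees C of IDH1-knockdown HT-1080 cells in 5% FBS RPMI. %Activity scaled between DMSO wells and cell-free media wells, with curves fitted and assigned curve classes.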
TDP1 cell noCPT – qHTS for Inhibitors of human tyrosyl-DNA phosphodiesterase 1 (TDP1): qHTS in cells in absence of CPT; 15% of 420,000 active; DT40 Tdp1-/- hTDP1 cells, no CPT, ATP luminescence, 48 h; Potency, µM (series often up to 46.2 µM), most hits filed as inhibitors; AID 686978, 2013; also: nearly all actives have a fitted effect of over 55% in size
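Stably hTDP1-transfected Tdp1-null chicken DT40 cells were treated with library compounds minus camptothecin and grown for at least 48 hr at 37 °C, after which cellular ATP was quantified by luminescence.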
Each line names hits and unclear results; the compound was inactive in the other large screens. A selection: hits, their analogues and other compounds. The true share with any hit is near 19%. Unless noted, calls follow the shape of the dose curve; as a rule, active = well fitted curve in the direction sought with a large enough effect; inconclusive = small, poorly fitted or top-dose-only effect, or another doubt; inactive = no such curve, though single readings can be large; an effect the other way counts as inactive or inconclusive.

O=C(Nc1ccc(-c2nc3ncccc3o2)cc1)c1ccc(Br)o1	IL1B secr inh -55, TDP1 cell CPT inconclusive, TDP1 cell noCPT inconclusive
CC(C)CC(=O)/C=C/n1c(=S)oc2ccccc21	IL1B secr inh -106.0, TDP1 cell CPT 3.26µM, HT1080 IDH1KD tx inconclusive, TDP1 cell noCPT 2.31µM
COc1ccccc1N1C(N)=NC(N)=NC12CCCCC2	TDP1 cell noCPT inconclusive
C#Cc1cccc(C(=O)NCc2nc(-c3ccccc3NC(C)=O)oc2C)c1	none (no result: IL1B secr inh, HT1080NT lethal, HT1080 IDH1KD tx)
C=CCn1c(=N)n(CC(=O)c2ccccc2)c2ccccc21	IL1B secr inh inconclusive, TDP1 cell CPT inconclusive, TDP1 cell noCPT inconclusive
O=C1CCCN1c1ccc(CNS(=O)(=O)c2ccc(F)cc2)cc1	none
Cc1cccc(C)c1NC(=O)c1cc(S(N)(=O)=O)c(Cl)cc1O	none (no result: IL1B secr inh, HT1080NT lethal, HT1080 IDH1KD tx)
O=C(COc1ccc(Cl)cc1Cl)NCc1ccncc1	none
CC(=O)c1ccc(N2CCN(C(=S)Nc3ccccc3F)CC2)cc1	TDP1 cell CPT inconclusive, TDP1 cell noCPT 7.3µM
CC1CN(C(=O)CCNC(=O)c2ccc(Br)cc2)CC(C)O1 (stereo unspecified)	none
Cc1cc(NC2CCCC2)n2nc(C)c(-c3ccccc3)c2n1	IL1B secr inh -74, TDP1 cell CPT inconclusive, TDP1 cell noCPT inconclusive
Cc1ccsc1C(=O)N1CCC1(C)C(=O)NCC(C)(C)C (stereo unspecified)	none
Cc1cc2ccccn2c1C(=O)c1ccc(NN)c([N+](=O)[O-])c1	IL1B secr inh inconclusive, TDP1 cell CPT 16µM, HT1080NT lethal inconclusive, HT1080 IDH1KD tx inconclusive, TDP1 cell noCPT inconclusive
O=C(NN1C(=O)c2ccccc2NC1c1ccccn1)c1ccccc1 (stereo unspecified)	TDP1 cell CPT 16µM, TDP1 cell noCPT inconclusive
O=C(NC(=S)Nc1ccccc1Br)C1CCCCC1	TDP1 cell CPT 18µM, TDP1 cell noCPT 16µM
CC(=O)Nc1cccc(-c2ccnc3c2CC(C(=O)NCc2cccnc2)O3)c1 (stereo unspecified)	HT1080NT lethal inconclusive, HT1080 IDH1KD tx inconclusive, TDP1 cell noCPT inconclusive
Cc1c(NC(=O)c2ccco2)cccc1-c1nc2cccnc2s1	TDP1 cell CPT 21µM, TDP1 cell noCPT inconclusive
CC(C)C1C(=O)N(Cc2cn(Cc3ccco3)nn2)CCS(=O)(=O)N1Cc1ccc(-c2cccc(N(C)C)c2)cc1 (stereo unspecified)	TDP1 cell CPT inconclusive, TDP1 cell noCPT 16µM
O=C(NCc1ccccc1Cl)C1CCC(=O)N(C2CCCC2)C1 (stereo unspecified)	none
CCC1(O)c2ccccc2-c2ncccc21 (stereo unspecified)	none
COc1ccccc1CNC(=O)c1ccc(N2CCCC2)c(NC(=O)NCCC(C)C)c1	none (no result: IL1B secr inh, HT1080NT lethal, HT1080 IDH1KD tx)
Cc1ccccc1NCC(=O)N/N=C\c1ccc2c(c1)OCO2	TDP1 cell noCPT inconclusive
O=C(Cn1nnc(-c2ccc(F)cc2)n1)OCC(=O)c1ccccc1	none
O=C(O)CNC(=O)c1ccc(Sc2ccccc2)c([N+](=O)[O-])c1	none
COC(=O)c1ccc(CSc2nc3ccccc3c(=O)n2CC(C)C)o1	TDP1 cell CPT inconclusive, TDP1 cell noCPT inconclusive
O=C(CCl)N1CCCC1c1ccc2c(c1)OCCO2 (stereo unspecified)	IL1B secr inh -102, TDP1 cell CPT 0.73µM, HT1080NT lethal 23µM, HT1080 IDH1KD tx 18µM, TDP1 cell noCPT 1.2µM
COc1ccccc1N1CCN(C(=O)CCc2c[nH]c3ccccc23)CC1	TDP1 cell CPT inconclusive
COCC(C)n1c(SCC(=O)Nc2cccnc2Cl)nc2ccccc2c1=O (stereo unspecified)	TDP1 cell noCPT inconclusive
